What all share (experiment): PBM binding z-score (relative to random genomic background probes); higher = stronger binding; sequences stand for … in GC…GCGATTGACAGCGTAGAATGAAGG
In assay [1] the test system is FXR:RXRa (NR concentration 270 nM, RXRa partner concentration 90 nM). Put shortly: (§1)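 Ligand-free nuclear receptor dimers were bound for 1 h to custom Agilent 4×180K protein-binding microarrays. Detection used antibodies against each partner (one per run). Binding z-scores rest on regression-normalized fluorescence, with random background probes as the reference.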

Assay [2] concerns LXRa:RXRa (NR concentration 270 nM, RXRa partner concentration 90 nM). The procedure, abridged: as §1
The subject of assay [3] is LXRa homodimer (NR concentration 270 nM). The procedure, abridged:
as §1

Assay [4] has as its system LXRb:RXRa (NR concentration 270 nM, RXRa partner concentration 90 nM). Put shortly:
as §1

The subject of assay [5] is LXRb homodimer (NR concentration 270 nM). Put shortly:
as §1

The subject of assay [6] is PPARa:RXRa (NR concentration 270 nM, RXRa partner concentration 90 nM). Put shortly:
as §1

Assay [7] deals with PPARg:RXRa (NR concentration 180 nM, RXRa partner concentration 90 nM). Put shortly: as §1
Assay [8] has as its system PPARg:RXRa 270nM:90nM, anti-RXR (NR concentration 270 nM, RXRa partner concentration 90 nM). Put shortly:
as §1

The test system of assay [9] is PPARg:RXRa 30nM:10nM, anti-RXR (NR concentration 30 nM, RXRa partner concentration 10 nM). Put shortly: as §1
Assay [10] relates to PPARg:RXRa 90nM:30nM, anti-RXR (NR concentration 90 nM, RXRa partner concentration 30 nM). The procedure, abridged: as §1
For assay [11], the system named is PPARg:RXRa DBDmut IVT, anti-RXR (DBD mutation: RXRa K156A/R161A, NR concentration 270 nM, RXRa partner concentration 90 nM). The procedure, abridged: as §1
In assay [12] the test system is PPARg:RXRa IVT, anti-PPARg (NR concentration 270 nM, RXRa partner concentration 90 nM). Put shortly: as §1
The subject of assay [13] is PPARg DBDmut:RXRa IVT, anti-PPARg (DBD mutation: PPARg1 K132A/R137A, NR concentration 270 nM, RXRa partner concentration 90 nM). Put shortly:
as §1

Assay [14] relates to PPARg DBDmut IVT, anti-PPARg (DBD mutation: PPARg1 K132A/R137A, NR concentration 270 nM). Put shortly:
as §1

Assay [15] relates to PPARg homodimer (NR concentration 180 nM). Put shortly: as §1
Assay [16] relates to PXR:RXRa (NR concentration 270 nM, RXRa partner concentration 90 nM). Put shortly:
as §1

Assay [17] concerns PXR homodimer (NR concentration 270 nM). Put shortly:
as §1

In assay [18] the test system is RARa:RXR (NR concentration 270 nM, RXRa partner concentration 90 nM). The procedure, abridged: as §1
Assay [19] relates to RARa homodimer (NR concentration 270 nM). Put shortly: as §1
The subject of assay [20] is RARb:RXRa (NR concentration 270 nM, RXRa partner concentration 90 nM). Put shortly: as §1

This is an account of results in the supplement of paper PMC6555819.

Regarding GCTAATAGTTGAAAGGGCAACCGAATGATTCTCG, the PBM binding z-score was 0.971 in assay [1]; 1.16 in assay [2]; -0.065 in [3]; 1.09 in assay [4]; -0.087 in assay [5]; 2.85 in [6]. Also, the PBM binding z-score stood at 3.03 in assay [7]; 4.2 in assay [8]; 2.1 in [9]; 3.9 in [10]; 0.302 in assay [11]; 1.27 in [12]. Moreover, the PBM binding z-score in assay [13] was -0.057; in assay [14], -0.27; in assay [15] it was 0.836; in [16], 0.859; in assay [17] it was -0.00303; in [18] it was 1.61. Besides, the PBM binding z-score in assay [19] came to 0.745; in [20], 2.21.

For GCTACTAGGTCAGGTTGGTCAGCTAACGGGTACG, the PBM binding z-score in assay [1] amounted to 1.47; in assay [2], 0.811; in [3], 0.0315; in [4], 0.809; in assay [5], 0.129; in [6], 2.66. Also, the PBM binding z-score in [7] turned out to be 4.12; in [8] it was 3.52; in [9], 0.868; in assay [10], 3.19; in assay [11] it was 7.04; in assay [12], 6.37. Moreover, the PBM binding z-score in assay [13] is 0.412; in [14], 0.27; in assay [15] it was 1.12; in [16], 0.422; in assay [17] it was -0.0861; in [18], 0.74. The values for the PBM binding z-score in assay [19] and in assay [20] were 0.258 and 3.26, respectively.

As to TCATATAGGTAATACAGGAGAAAGTCGGCATCTA, the PBM binding z-score was found to be 0.853 in assay [1]; 1.01 in assay [2]; 0.161 in assay [3]; 0.676 in assay [4]; 0.172 in assay [5]; 1.07 in [6]. Moreover, the PBM binding z-score in assay [7] is 1.23; in [8], 2.37; in [9] it was 3.96; in [10], 2.81; in [11], 4.09; in assay [12], 2.1. Moreover, the PBM binding z-score in assay [13] was determined as 1.79; in assay [14], 0.92; in assay [15], 0.788; in assay [16], 0.627; in [17], 0.0379; in [18], 0.706. The PBM binding z-score in [19] is 1.13; in assay [20], 0.369.

For the sequence CAAACTAGGTCAAGGTCGAAGTCGGTTTGTGCCA, the PBM binding z-score in assay [1] is 4.68; in [2], 3.03; in [3], 0.706; in assay [4], 2.37; in [5] it was -0.00931; in assay [6], 5.05. Besides, the PBM binding z-score was 8.77 in [7]; 7.1 in assay [8]; 5.52 in [9]; 7.19 in [10]; 8.51 in assay [11]; 8.63 in [12]. The PBM binding z-score in assay [13] is 2.92; in assay [14], 2.06; in [15] it was 3.02; in assay [16], 2.71; in [17], 0.704; in assay [18] it was 3.14. The figures for the PBM binding z-score in assay [19] and in assay [20] were 0.902 and 4.47, respectively.

As for TCTCGGAGGACACGAAGGTCGGAGCTTTCCAGAG, the PBM binding z-score in assay [1] was 0.628; in [2] it was -0.0853; in assay [3], -0.898; in [4], -0.334; in assay [5] it was -1.43; in assay [6], 0.339. For the same sequence, the PBM binding z-score in [7] is -0.0942; in assay [8], 1.17; in [9], 1.87; in assay [10], 1.67; in assay [11] it was 1.25; in [12], 0.119. Further, the PBM binding z-score was -2.18 in [13]; -1.55 in assay [14]; -0.462 in assay [15]; 0.265 in [16]; -0.139 in assay [17]; 0.366 in [18]. Also, the results for the PBM binding z-score in [19] and in assay [20] were -1.24 and 1.81, respectively.

Regarding TCTATTAGTTGATTAGGGGAACCGAAACAGCGGA, the PBM binding z-score in [1] was found to be 0.954; in assay [2], 0.771; in assay [3], 0.585; in assay [4], 0.845; in assay [5] it was 1.38; in assay [6], 0.915. Also, the PBM binding z-score stood at 0.0434 in [7]; 2.05 in [8]; 4.11 in [9]; 2.94 in assay [10]; 2.55 in assay [11]; 0.819 in assay [12]. The PBM binding z-score in assay [13] stood at 0.627; in [14], 1.48; in assay [15] it was 1.45; in [16] it was 0.576; in [17], 0.595; in assay [18] it was 0.544. In addition, the results for the PBM binding z-score in [19] and in assay [20] were 2.06 and 0.416, respectively.

With CCGACTGGGGCAGAAAGGTTACCATACCATCCGG, the PBM binding z-score is 0.35 in [1]; 0.432 in assay [2]; -0.092 in assay [3]; 0.947 in assay [4]; -1.04 in assay [5]; 2.03 in assay [6]. Also, the PBM binding z-score was determined as 1.69 in [7]; 2.6 in assay [8]; 0.687 in [9]; 2.03 in assay [10]; 1.62 in assay [11]; 2.01 in assay [12]. Moreover, the PBM binding z-score in [13] was -0.897; in assay [14], -0.652; in assay [15] it was 1.04; in [16], 0.796; in assay [17] it was -0.416; in [18], 1.49. In addition, the results for the PBM binding z-score in assay [19] and in assay [20] were -0.549 and 1.74, respectively.
